DT40 TDP1 no CPT – qHTS for Inhibitors of human tyrosyl-DNA phosphodiesterase 1 (TDP1): qHTS in cells in absence of CPT | DT40 Tdp1-/- hTDP1 cells, no CPT, ATP luminescence, 48 h | Potency, µM (titrated, usually from 46.2 µM), actives largely listed as inhibitors | hit rate 15% among 420,000 | AID 686978, 2013; note: nearly all actives have a fitted effect of over 55% in size
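Stably hTDP1-transfected Tdp1-null chicken DT40 cells were treated with library compounds minus camptothecin and grown for at least 48 hr at 37 °C, after which cellular ATP was quantified by luminescence.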
SW480 rereplic – inducers of DNA re-replication in SW480 colon cancer cells | SW480 DNA re-replication, Hoechst DNA content imaging, 48 h | Potency, µM (highest dose often 46.1 µM), most hits filed as activators | hit rate 1.8% among 340,000; note: nearly all actives have a fitted effect of over 55% in size
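Treated cells incubate 48 hr (37 C, 5% CO2), are stained 40 min with Hoechst, and nuclear fluorescence is enumerated; a rise in nuclei with high DNA signal marks re-replication.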
Chronic BCR inh – blocks chronic active B-cell receptor signaling | ABC-DLBCL IkBa-CBG/CBR reporter, luminescence ratio, 4 h | Potency, µM (titrated, usually from 46.1 µM), most hits filed as inhibitors | hit rate 0.05% among 340,000 | AID 493014; active = well fitted inhibition curve with a large enough effect in the signal ratio, with a control signal flat, not every such curve was filed as active; inconclusive = small, poorly fitted or top-dose-only effect, or effect the other way, or a change in a side signal; the % refers to the signal ratio
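Cell line TMD8 (human ABC DLBCL), stably expressing tet-inducible CBG68-IkBa fusion and CBR; IMDM/0.5% FBS; cpd up to 46 uM; dox induction, 4 h, 37C/5% CO2; dual luminescence; green/red ratio; MG132 control.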
DT40 TDP1 CPT – growth inhibition of DT40 Tdp1-/-;hTDP1 cells with camptothecin (screen for TDP1 inhibitors); chicken DT40 Tdp1-/-;hTDP1 cells + 20 nM CPT, ATP luminescence, 48 h; Potency, µM (titrated, usually from 46.2 µM), usual class: inhibitors; hit rate 12% among 420,000; AID 686979; note: nearly all actives have a fitted effect of over 55% in size
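Chicken DT40 Tdp1-/- cells complemented with human TDP1, 400 cells/well, exposed to compounds plus 20 nM camptothecin for at least 48 h at 37 C; viability read as ATP content by CellTiter-Glo luminescence.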
MCF10A rereplic – induces DNA re-replication in MCF 10a normal breast cells | MCF 10A DNA re-replication, Hoechst nuclear intensity, 48 h | Potency, µM (series often up to 46.1 µM), hits mostly activators | hit rate 2.9% among 350,000 | AID 624296; note: nearly all actives have a fitted effect of over 50% in size
IL1B secr inh – inflammasome signaling inhibition, IL-1 beta readout; THP-1 LPS/ATP IL-1B secretion, AlphaLISA, 16 h; stronger effect = lower value; hit rate 4.7% among 360,000; activity change, % at 57.5 µM; AID 743279; in the data active = activity change below about -50%; inconclusive = mostly about -30% to -49%
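Secreted IL-1B measured by AlphaLISA bead assay after 16 h compound exposure of THP-1 cells; compounds (final up to 57.5 uM) added 1 h before LPS (250 ng/mL) and ATP (1.25 mM) stimulation; lower signal means less secretion.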
Of the large screens only hits and unclear results are named; the others gave an inactive call. This is a sample that favours compounds with a hit; in the whole collection about 19% have one here. Unless noted, calls come from the whole dose curve; as a rule, active = well fitted curve in the direction sought with a large enough effect; inconclusive = small, poorly fitted or top-dose-only effect, or another doubt; inactive = no such curve, though single readings can be large; an effect the other way counts as inactive or inconclusive.

O=C(NCc1ccc(F)cc1)c1ccc2c(c1)nc1n2CCCCC1	DT40 TDP1 no CPT inconclusive (no result: SW480 rereplic, Chronic BCR inh, MCF10A rereplic, IL1B secr inh)
CCC(C)(C)n1nnnc1C(c1ccc2ncccc2c1)N1CCCCCC1 (configuration not stated)	DT40 TDP1 no CPT inconclusive, DT40 TDP1 CPT 11µM
O=C(Cc1ccc([N+](=O)[O-])cc1)N1CCCCCC1	DT40 TDP1 no CPT inconclusive
Cc1ccc(NC(=O)CN2C(=O)NC(C)(C3CC3)C2=O)cc1S(=O)(=O)N1CCCCC1 (configuration not stated)	DT40 TDP1 CPT inconclusive
CCn1ncc([C@@H]2C[C@H]3CN(Cc4cccc(Cl)c4)C(=O)[C@]34CCCN24)c1C	DT40 TDP1 CPT inconclusive, IL1B secr inh inconclusive
Cc1ccc(S(=O)(=O)NNC(=O)C2Cc3c(ccc4ccccc34)O2)cc1 (configuration not stated)	DT40 TDP1 no CPT 23µM, Chronic BCR inh inconclusive, DT40 TDP1 CPT inconclusive
CCOc1ccc(NC(=O)c2sc3nc(-c4ccc(OC)cc4)cn3c2C)cc1	DT40 TDP1 no CPT 7.3µM, DT40 TDP1 CPT 16µM (no result: SW480 rereplic, Chronic BCR inh, MCF10A rereplic, IL1B secr inh)
COc1cccc(C(=O)NCCS(=O)(=O)N2CCc3ccccc3C2)c1	none
CCC1=[N+](C)CCn2c(C)ccc21	none
COc1ccc(CC(=O)NNC(=O)c2cc(C)oc2C)cc1OC	none
CC1=C(C(=O)OCc2ccccc2)C(c2cccc(F)c2)NC(=O)N1 (configuration not stated)	none
CCOC(=O)N1CCN(C(=O)CSCC(=O)Nc2nc(-c3ccc(-c4ccccc4)cc3)cs2)CC1	DT40 TDP1 no CPT 3.3µM, Chronic BCR inh inconclusive, DT40 TDP1 CPT 3.3µM
O=C(C(=O)N1CCCc2ccccc21)N1CCCc2ccccc21	DT40 TDP1 no CPT inconclusive
CCCCCCSc1ccc([C@H]2N[C@@](CC(C)C)(C(=O)OC)[C@H]3C(=O)N(CC)C(=O)[C@@H]23)cc1	DT40 TDP1 no CPT 21µM, DT40 TDP1 CPT 21µM
CCC(=O)N1c2ccc(S(=O)(=O)N(CCO)Cc3ccccc3)cc2CC1C (configuration not stated)	DT40 TDP1 CPT inconclusive
CC(C)C(=O)OCc1cc(=O)n2nc(C3CC3)sc2n1	none (no result: SW480 rereplic, Chronic BCR inh, MCF10A rereplic, IL1B secr inh)
Oc1ccc(-c2csc(Nc3ccccn3)n2)c(O)c1	DT40 TDP1 no CPT inconclusive, DT40 TDP1 CPT inconclusive, MCF10A rereplic inconclusive
COc1ccc(C(O)c2nc3ccccc3n2C(C)C)cc1 (configuration not stated)	DT40 TDP1 no CPT 16µM, SW480 rereplic inconclusive, Chronic BCR inh inconclusive, DT40 TDP1 CPT 23µM, MCF10A rereplic inconclusive
Cn1nnnc1Sc1ccc([N+](=O)[O-])cc1Cl	SW480 rereplic inconclusive, MCF10A rereplic inconclusive
COc1ccc(-c2nc3ncccc3o2)cc1NC(=O)c1ccco1	DT40 TDP1 no CPT inconclusive, Chronic BCR inh inconclusive, DT40 TDP1 CPT inconclusive
COc1ccc(C(=O)NCC(=O)N2CCN(c3ccccc3)CC2)cc1	none
C/C(=N\NC(=O)C(C)n1nc(C)c([N+](=O)[O-])c1C)c1ccccc1O (configuration not stated)	DT40 TDP1 no CPT 1.8µM, SW480 rereplic 4.6µM, Chronic BCR inh inconclusive, DT40 TDP1 CPT 4.1µM, MCF10A rereplic inconclusive
Cc1cc2c(cc1C)-n1nnnc1C(N(Cc1ccccc1)Cc1ccccc1)C(=O)N2 (configuration not stated)	DT40 TDP1 no CPT 20.6µM, DT40 TDP1 CPT inconclusive (no result: SW480 rereplic, Chronic BCR inh, MCF10A rereplic)
Cc1cccc(-c2cc3nc4c(c(NCc5ccco5)n3n2)CCCC4)c1	DT40 TDP1 no CPT inconclusive, SW480 rereplic inconclusive, Chronic BCR inh inconclusive, DT40 TDP1 CPT inconclusive, MCF10A rereplic 16µM, IL1B secr inh -98
Cc1cccc(N2CCN(C(=S)c3ccc4c(c3)OCO4)CC2)c1	DT40 TDP1 no CPT 5.8µM, SW480 rereplic 6.5µM, DT40 TDP1 CPT 6.5µM, MCF10A rereplic 1.3µM (no result: Chronic BCR inh)
N#Cc1ccc(-c2ccc(OCC3CNC(=O)O3)cc2)cc1 (configuration not stated)	DT40 TDP1 no CPT 13µM, DT40 TDP1 CPT 8.2µM
Cc1cc(=O)n(Cc2ccc(Cl)cc2)c2c1c(C)nn2-c1ccccc1	none (no result: SW480 rereplic, Chronic BCR inh, MCF10A rereplic, IL1B secr inh)
CCC(=O)c1ccc(OC(=O)Cc2ccc(OC)cc2)cc1	none
CCOC(=O)N1CCN(C(=O)CSCC(=O)Nc2nc(-c3ccc(Cl)s3)cs2)CC1	DT40 TDP1 no CPT 18µM, DT40 TDP1 CPT 15µM
O=C(CCNC(=O)c1ccccc1Cl)Nc1nnc(C2CC2)s1	none
Cc1ccc(SCC(=O)N2c3ccccc3Sc3ccccc32)cc1	DT40 TDP1 no CPT inconclusive, DT40 TDP1 CPT inconclusive, MCF10A rereplic 7.3µM
COc1ccccc1CNC(=O)c1cccc(S(=O)(=O)N2CCN(c3ccc(F)cc3)CC2)c1	DT40 TDP1 no CPT 11.6µM, DT40 TDP1 CPT inconclusive
COc1ccc(C(c2c(O)cc(C)oc2=O)c2c(O)cc(C)oc2=O)cc1	none
CCOc1ccc(CCNC(=O)c2cc3c(s2)-c2c(C)cccc2OC3)cc1	none (no result: SW480 rereplic, Chronic BCR inh, MCF10A rereplic, IL1B secr inh)
CCC1=[N+](CC(=O)c2ccc(Br)cc2)CCn2c(C)ccc21	DT40 TDP1 no CPT 10µM, DT40 TDP1 CPT inconclusive, MCF10A rereplic inconclusive
Cc1ccc(F)cc1NC(=O)COC(=O)C1CCN(c2ccc(C(F)(F)F)cn2)CC1	none
CC(/C=C/c1ccccc1)=N\Nc1nc(C)cc(C)n1	DT40 TDP1 no CPT 5.2µM, SW480 rereplic inconclusive, Chronic BCR inh inconclusive, DT40 TDP1 CPT 4.6µM
O=C1NC[C@H](Cc2ccccc2)N(C[C@@H]2CCCN2C[C@H](Cc2ccc(O)cc2)N2C[C@H](Cc3ccc(O)cc3)N(CCc3ccccc3)C(=O)C2=O)C1=O	none (no result: SW480 rereplic, Chronic BCR inh, MCF10A rereplic)

High-throughput results as filed in PubChem BioAssay.
